Screening results deposited in PubChem BioAssay by National Center for Advancing Translational Sciences (NCATS).
This is one part of a sample in which hits are shown more often than they occur.
Sm TGR inh = blocks Schistosoma mansoni thioredoxin glutathione reductase; actives 3% (n = 360,000); purified TGR, DTNB reduction, TNB absorbance 405 nm; Potency, µM (highest dose often 114 µM), without a hit: top-dose activity change, negative = inhibition, usual class: inhibitors; Q962Y6; also: potency is read from the fitted curve at half-maximal effect; % is scaled to controls: 0 for no effect and ±100 for the full control effect; nearly all actives have a fitted effect of over 60% in size
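Kinetic colorimetric format: TGR-catalysed, NADPH-driven DTNB reduction monitored via TNB absorbance. Enzyme dispensed at 20 nM; compound exposure 15 min at room temperature before reaction start.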
FBPA Giardia inh = blocks Giardia fructose-bisphosphate aldolase activity. A8B2U2. Potency, µM (titrated, usually from 59.6 µM), for the others: at the highest dose activity, negative = inhibition, actives largely listed as inhibitors. AID 2451. purified Giardia FBPA. actives 0.71% (n = 290,000); also: potency is read from the fitted curve at half-maximal effect; % is scaled to controls: 0 for no effect and ±100 for the full control effect; nearly all actives have a fitted effect of over 55% in size
Target sequence (A8B2U2 whole entry, looked up): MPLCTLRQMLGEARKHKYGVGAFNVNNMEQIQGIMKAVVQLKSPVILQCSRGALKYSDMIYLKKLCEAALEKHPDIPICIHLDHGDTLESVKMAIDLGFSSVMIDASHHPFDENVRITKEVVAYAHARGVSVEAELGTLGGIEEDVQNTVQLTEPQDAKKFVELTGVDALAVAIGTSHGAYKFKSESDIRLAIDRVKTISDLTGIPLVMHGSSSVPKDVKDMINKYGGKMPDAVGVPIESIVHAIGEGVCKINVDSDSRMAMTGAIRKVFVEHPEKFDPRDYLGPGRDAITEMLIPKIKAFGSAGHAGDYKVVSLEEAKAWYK
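40 nM FBPA preincubated 10 min at RT with compound (up to 57.5 uM final), then substrate plus GAPDH/TPI/NAD/arsenate coupling and diaphorase/resazurin added. Fluorescence read after 20 min at RT, 525/598 nm.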
Shiga toxin inh = inhibitors of Shiga toxin in Vero cells; inhibition, % at 38.7 µM; AID 2315; actives 9.2% (n = 290,000); Vero cells, Shiga toxin protein synthesis inhibition reporter; in the data active = inhibition mostly above about 28%, no sharp cut-off; inactive = mostly below about 43%; also: 0% is about no effect
LmPK inhibitor = blocks Leishmania mexicana pyruvate kinase activity; Q27686; purified LmPK, Kinase-Glo ATP luminescence, 1 h; Potency, µM (highest dose often 57.5 µM), for the others: at the top dose activity change, negative = inhibition, hits mostly inhibitors; actives 0.37% (n = 290,000); AID 1721; also: potency is read from the fitted curve at half-maximal effect; % is scaled to controls: 0 for no effect and ±100 for the full control effect
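Purified LmPK (0.1 nM) converted ADP (0.1 mM) to ATP with PEP (0.5 mM) in imidazole buffer pH 7.2 with KCl and MgCl2, 1 h at room temperature. ATP was read by Kinase-Glo luminescence; data normalized to uninhibited and no-enzyme controls.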
Tb PYK inh = T. brucei pyruvate kinase inhibition; TbPYK enzyme, Kinase-Glo Plus ATP luminescence, 45 min; Potency, µM (series often up to 76.8 µM), for inactives: top-dose activity, negative = inhibition, most hits filed as inhibitors; actives 0.12% (n = 410,000); AID 624173; also: potency is read from the fitted curve at half-maximal effect; % is scaled to controls: 0 for no effect and ±100 for the full control effect; nearly all actives have a fitted effect of over 50% in size
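Luminescent Kinase-Glo Plus end-point after 45 min room-temperature reaction of T. brucei pyruvate kinase started with 130 uM ADP (final). Buffer TEA 50 mM pH 7.2 with KCl, MgCl2, BSA, Tween-20; titration-based qHTS with fitted concentration-effect curves.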
CHX counter = affects cycloheximide protein synthesis inhibition readout, counter-screen | cell reporter, cycloheximide protein synthesis inhibition counterscreen | AID 2314 | max response, % | actives 12% (n = 300,000); in the data active = max response mostly above about 13%, no sharp cut-off; inactive = mostly below about 14%; also: read at 38.3 µM for the half of the compounds with a filed dose; 0% is about no effect
* hit, by the source's call; ? = inconclusive; . = not tested or not shown; [ ] = another dose, or the depositor's remark. Unless noted, calls follow the shape of the dose curve; as a rule, active = well fitted curve in the direction sought with a large enough effect; inconclusive = small, poorly fitted or top-dose-only effect, or another doubt; inactive = no such curve, though single readings can be large; an effect the other way counts as inactive or inconclusive.

SMILES	Sm TGR inh	FBPA Giardia inh	Shiga toxin inh	LmPK inhibitor	Tb PYK inh	CHX counter
O=C1NC(c2ccco2)Nc2sc3c(c21)CCN(Cc1ccccc1)C3 (configuration not stated)	-9%	20%	-5	4%	-16%	7
COCCCN1C(=O)c2ccc(C(=O)Nc3cccc(OC)c3)cc2C1=O	3%	11%	53*	-27%	-8%	37*
CCOC(=O)C1CCCN(c2ncnc3c2cnn3-c2ccc(C)c(Cl)c2)C1 (configuration not stated)	6%	.	.	.	2%	.
CCOC(=O)CSc1nc(N)c(C#N)cc1C#N	1%	-4%	42*	-1%	4%	23
CN=CC1=C(O)c2ccccc2C1=O	-17%	0%	76*	1%	4%	41*
O=C(c1cc(F)c(F)cc1Cl)N1CCN(S(=O)(=O)c2cccs2)CC1	0%	.	.	.	-1%	.
Cc1cc(C(=O)N/N=C/c2ccc(O)c(O)c2O)c(C)n1-c1ccccc1	40µM*	16µM*	73*	-3%	10%	54*
COc1ccc(NC(=O)CN(C)C(=O)c2ccc(NS(=O)(=O)c3ccc4[nH]c(=O)[nH]c4c3)cc2)cc1	-1%	.	.	.	1%	.
O=C(NCC1COCCO1)c1ccc(OC2CCN(CCc3ccccc3)CC2)cc1 (configuration not stated)	-4%	5%	20	5%	-7%	2
Cc1c([N+](=O)[O-])cc(C(=O)Nc2ccc(Cc3ccncc3)cc2)cc1[N+](=O)[O-]	-1%	2%	-9	3%	1%	-3
N#Cc1ccccc1OCC(=O)N1CCN(c2ccccc2)CC1	9%	.	.	.	3%	.
NC(=O)CNC(=O)[C@@H]1CC2(CC(c3ccc(Cl)cc3)=NO2)CN1C(=O)c1ccccc1 (some centres not stated)	-2%	-5%	22	-1%	2%	3
COc1ccc(N2C(=O)c3ccc(C(=O)Nc4ccc(NC(C)=O)cc4)cc3C2=O)cc1	0%	-8%	-5	-4%	4%	-3
CC1CCN(C(=O)CCCOc2ccc(Cl)cc2)CC1	9%	3%	55*	-1%	-2%	33*
CCN(CC)C(=O)c1ccc2nc3ccccc3nc2c1	8%	-5%	65*	0%	-1%	30*
Cc1ccc(C2=NCN(c3ccc(C(=O)O)cc3)C(=S)N2)cc1	-11%	2%	98	0%	.	39*
O=C(CCc1nc2ccccc2c(=O)[nH]1)NC1CCN(Cc2ccccc2)CC1	0%	1%	-2	3%	-5%	-5
COc1ccc(Cl)cc1NC(=O)CN(C)C1CCS(=O)(=O)C1 (configuration not stated)	50µM*	.	.	.	0%	.
Cc1c(CCN)ccc2c1[nH]c1ccccc12	1%	-4%	23	2%	5%	17*
CCN(CC)C(=O)c1ccc2nc(-c3ccccc3)c(-c3ccccc3)nc2c1	-12%	3%	-7	1%	-6%	-1
COc1ccc(/C=N/NC(=O)c2ccc(N)cc2)cc1Cn1cc([N+](=O)[O-])cn1	-2%	-1%	-7	1%	2%	9
N/C(CCS(=O)(=O)c1ccc(Cl)cc1)=N\OC(=O)c1ccccc1Cl	-5%	2%	-3	2%	-2%	3
COCCNC(=S)N/N=C/c1ccccc1C(=O)O	0%	?	-14	-1%	-4%	-2
Cc1cccc(NC(=O)Nc2ccc(C#N)cc2)n1	-1%	-9%	17	1%	4%	18*
OC1OC[C@H](O)[C@@H](O)[C@@H]1O (some centres not stated)	.	1%	-3	.	.	-5
SMILES	Sm TGR inh	FBPA Giardia inh	Shiga toxin inh	LmPK inhibitor	Tb PYK inh	CHX counter
Cc1ccc(OCCOC(=O)c2cccc(S(=O)(=O)N3CC(C)OC(C)C3)c2)cc1 (configuration not stated)	1%	.	.	.	-7%	.
CCCCCS(=O)(=O)CCCCCCCCCCn1c(-c2ccc(O)cc2)c(C)c2cc(O)ccc21	.	1%	.	.	.	.
O=C(NCc1ccccc1Cl)c1ccc(CSCc2cccc(F)c2)o1	-2%	.	.	.	-4%	.
Cn1nnc2c(N3CCN(c4ccccc4Cl)CC3)ncnc21	4%	.	.	.	2%	.
COc1ccc(-c2nc(CSCC(=O)NCCC(C)C)c(C)o2)cc1OC	-26%	.	.	.	-6%	.
CCCCCCOC(=O)c1ccccc1NC(=O)/C=C/C(=O)O	45µM*	9%	117*	-1%	4%	51*
O=C(NCc1ccc2c(c1)OCO2)C1CCCCC1	-3%	5%	42*	-8%	3%	13*
Cc1cc(C(=O)NNC(=S)Nc2cccc(C(F)(F)F)c2)nn1C	3%	.	33	-2%	-23%	18*
Cc1sc(N/N=C/c2cccnc2)nc1-c1ccccc1	?	-8%	48*	6%	2%	25*
COc1ccc(CCN2CC(C(=O)NCCc3ccccc3)CC2=O)cc1OC (configuration not stated)	-2%	2%	172*	-2%	0%	36*
C/C=C\C(=O)Nc1cccc(C2=NOC3(C2)C[C@@H](C(N)=O)N(C(=O)C2(C)CC2)C3)c1 (some centres not stated)	-1%	2%	-5	1%	1%	-4
O=C(Nc1ccccc1)N1CC2(CCN(C(=O)c3ccncc3)CC2)C1	.	5%	.	.	-5%	.
CSc1ccc(/C=N/NC(=O)c2cc(O)cc(O)c2)cc1	-7%	2%	41*	?	-6%	22*
Cc1sc(NC(=O)c2cccs2)c(C(N)=O)c1C	39%	-6%	62	-8%	-1%	40*
CSc1nnc(-c2cccc(NC(=S)NN)c2)o1	-10%	-10%	-1	1%	-1%	6
O=c1c(=NNc2ccccc2Cl)c(=O)c2ccccc12	2%	-5%	83*	16µM*	-12%	41*
C=CCc1c(C)nc(-c2ccccc2)nc1N/N=C/c1ccccc1	-6%	-14%	-3	3%	-2%	-4
Cc1ccc(-c2nnc3ccccc3c2C(=O)Nc2cccc(C(F)(F)F)c2)cc1	0%	.	.	.	-7%[15.4 µM]	.
CCOC(=O)/C(=C/c1ccco1)NC(=O)c1ccc(Br)o1	18µM*	3%	13	-2%	-9%	9
O=C(NNC(=S)NC(=O)c1cccnc1)c1ccc(Cl)cc1	-33%	18%	-26	-2%	-18%	19*
CC1CCN(C(=O)c2ccc3c(c2)C(=O)c2ccccc2-3)CC1	.	.	.	.	-1%	.
CCN1CCN(c2oc(/C=C/c3ccc(OC)c(OC)c3)nc2C#N)CC1	-4%	.	.	.	15%	.
CCC(=O)N1c2nc(-c3ccco3)nn2C2(CCCCC2)[C@@H]2CCCC[C@@H]21	40µM*	.	.	.	7%	.
CC1=C(/C=C/C(=C/C=C/C(C)=C/C(=O)O)c2ccc(C)cc2)C(C)(C)CCC1	.	-5%	91*	.	.	61*
CCc1ccc(NC(=O)c2noc3c2CCc2ccccc2-3)cc1	5%	0%	27	-9%	1%	10
COc1ccccc1C(=O)Nc1cccc(C(=O)OCc2cc(=O)n3cc(C)sc3n2)c1	1%	.	.	.	-3%	.
C(=C\c1ccco1)/c1nc2ccccc2[nH]1	3.2µM*	-22%	70*	?	-20%	50*
Cc1ccc(NC(=O)c2ccc3snnc3c2)cc1C	6%	-2%	74*	-2%	2%	37*
